Source: publication PMC5540273 (PLoS ONE, 2017)

The compounds below were run on NEK4. Conditions: concentration: 1 μM, replicates: in singlicate; n = 1.
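Also: KINOMEscan kinase panel screen.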

Compound	%Inh
Cn1ccc2ncnc(Oc3ccc(NC(=O)Nc4ccccc4)cc3)c21	0%
COc1cccc(NC(=O)NC2CCN(c3ccnc(Nc4ccc(F)cc4)n3)C2)c1 (centres unmarked) [GSK1379721]	0%
Cc1ccccc1-n1cnc2c(N)ncnc21 [SKF-97510]	0%
COc1ccccc1CNC(=O)c1cc(C(=O)c2ccccc2C)c[nH]1 [GSK364507]	14%
Cn1cncc1-c1ccc2ncnc(Nc3ccc(OCc4ccccc4)cc3)c2c1 [GW320571]	11%
O=C1NC(=O)C(N2CCc3ccccc32)=C1c1ccccc1Cl [SB-373598]	15%
COc1ccc(Nc2nccc(-c3cccc(NC(=O)c4cc5cc(F)ccc5[nH]4)c3)n2)cc1 [GSK1229782]	9%
Cc1c(O)cccc1Nc1ccnc2ccc(C(F)(F)F)cc12.Cl [GW466413]	0%
CC1=C(C(=O)Nc2cc3cn[nH]c3cc2F)C(c2ccc(C(F)(F)F)cc2)CC(=O)N1 (centres unmarked) [GSK429286]	24%
COC(=O)c1c(-c2ccccc2)c2cc(C(=O)O)ccc2c(=O)n1Cc1ccccc1	0%
COc1ccc2nc(-c3cccc(C)n3)nc(Nc3ccncc3)c2c1 [GSK204919]	11%
Cc1cc(-c2ccc3c(c2)CC[C@@H](N[C@@H](C)c2ccccc2)C3)cnc1N.Cl [GW412617]	16%
O=C(Nc1ccccc1)Nc1cccc(Oc2ccc3nccn3n2)c1	0%
Cc1nnc(-c2ccc3occ(-c4ccc(S(C)=O)cc4)c3c2)[nH]1 (centres unmarked)	0%
